Results on 38 compounds are retold here after PubChem BioAssay (NCI).

Test [1] can be described thus: NCI Yeast Anticancer Drug Screen. Data for the rad50 strain (AID 155).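 Also: 0% = growth of vehicle-only cultures of the same strain.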 The following applies: S. cerevisiae rad50 strain growth inhibition, hits give high values; at 50.0 µM unless noted. In outline: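 Relative growth inhibition (compound vs vehicle) was measured in yeast with a defined repair-gene alteration.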
A short description of test [2]: NCI Yeast Anticancer Drug Screen. Data for the mec2-1 strain (AID 157). The following applies: S. cerevisiae mec2-1 strain, hits give high values; at 50.0 µM unless noted. In outline:
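Cells of the genetically defined mec2-1 yeast strain are incubated with test compound. Inhibition of growth is calculated against vehicle-treated controls.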

A short description of test [3]: NCI Yeast Anticancer Drug Screen. Data for the sgs1 mgt1 strain (AID 161).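 Also: 0% = growth of cultures given vehicle only.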 The following applies: S. cerevisiae sgs1 mgt1 strain, hits give high values; at 50.0 µM unless noted. In outline: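 Read-out: growth inhibition vs vehicle controls. Cells: mutant yeast strain deficient in DNA damage repair.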
Test [4] in a line: NCI Yeast Anticancer Drug Screen. Data for the cln2 rad14 strain (AID 165).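 Also: 0% = growth equal to vehicle treated cultures.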 The following applies: S. cerevisiae cln2 rad14 strain, hits give high values; at 50.0 µM unless noted. In outline: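 The screen exposed genetically defined yeast (cln2 rad14) to test compounds and scored growth inhibition relative to vehicle-treated controls.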
The nature of test [5]: NCI Yeast Anticancer Drug Screen. Data for the bub3 strain (AID 167). The following applies: S. cerevisiae bub3 mutant strain, hits give high values; at 50.0 µM unless noted. In outline:
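Screening used yeast with an engineered genetic alteration affecting cell cycle control. Compound-exposed cultures were compared with vehicle cultures, and reduced growth was taken as inhibition.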

Test [6] can be described thus: NCI Yeast Anticancer Drug Screen. Data for the mlh1 rad18 strain (AID 175). Conditions: S. cerevisiae mlh1 rad18 strain growth inhibition, hits give high values; at 50.0 µM unless noted. In outline:
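Compound-treated yeast growth, normalised to vehicle controls. Strain bears defined DNA repair mutations.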

This is part of a sample that, as a whole, favours compounds with a hit. Of some 79,000 tested, about 15% had one in any assay. Values without a mark were called inactive. Active and inactive are the calls of the source. Rule as the data show it: active = growth inhibition above about 70%; inactive = the rest.

Consider `Cn1c2ccc(Cl)cc2c2ccc3c(c21)C(=O)C=CC3=O`, for which the growth inhibition is -21.9% in test [1]; -33% in test [2]; -18.3% in test [3]; 14.2% in test [4]; -25.2% in test [5]; -8.05% in test [6].
With `O=P(O)(O)OCC1OC(n2cnc3c(=S)nc[nH]c32)C(O)C1O` (stereo not drawn), the growth inhibition in test [1] was -17.4%; in test [2] it was 3.95%; in test [3], -14.1%; in test [4], 3.9%; in test [5], -7.7%; in test [6], -3.55%.
As to `CCOC(=O)C(CCc1ccccc1)(NC(C)=O)C(=O)OCC`, the growth inhibition was 10.4% in test [1]; -7.8% in test [2]; 12.3% in test [3]; -4.65% in test [4]; 14.3% in test [5]; -10% in test [6].
With `CCS(=O)(=O)CC(O)CS(=O)(=O)CC`, the growth inhibition is 6.5% in test [1]; -6.35% in test [2]; -38% in test [3]; -4.95% in test [4]; -6.35% in test [5]; -15.4% in test [6].
For `Cc1ccc(C(=O)OCC(C)C)s1`, the growth inhibition in test [1] is -6.6%; in test [2], 1.35%; in test [3], -25.8%; in test [4], -40.8%; in test [5] it was -6.55%; in test [6], 13.4%.
`O=C1NCC(CCl)O1` (stereo not drawn): the growth inhibition in test [1] is 8.3%; in test [2], -12.2%; in test [3] it was -2.15%; in test [4], 9.3%; in test [5] it was 18.1%; in test [6], 1.9%.
For the compound `c1nc2c([nH]1)CCNC2c1ccc(C2NCCc3[nH]cnc32)cc1` (stereo not drawn), the growth inhibition in test [1] was 1.65%; in test [2], -1.65%; in test [3] it was 1.3%; in test [4], -38.9%; in test [5], -14.1%; in test [6] it was -2.95%.
On to `CN1CCCC1CCN` (stereo not drawn), for which the growth inhibition in test [1] was 0.15%; in test [2], -10.8%; in test [3], -13.8%; in test [4], -1%; in test [5], 3.9%; in test [6] it was 6.15%.
Regarding `O=C1/C(=C/c2ccccc2)CCC2CCCCC12` (stereo not drawn), the growth inhibition in test [1] is 22.1%; in test [2], -0.95%; in test [3], -0.8%; in test [4], -24.9%; in test [5] it was -20.1%; in test [6] it was 14.4%.
For the compound `CSc1ccc(C2NC(=O)NC2=O)cc1` (stereo not drawn), the growth inhibition in test [1] was -10.2%; in test [2] it was -14.6%; in test [3], -1.95%; in test [4] it was -9%; in test [5] it was 4.95%; in test [6], -10.1%.
`COCCCC(=O)CNC(C)C`: the growth inhibition in test [1] is -5.05%; in test [2], -42.1%; in test [3] it was -8.75%; in test [4] it was -15.4%; in test [5], -21.1%; in test [6], -14.4%.
In the case of `C=C1C(=O)OC2/C=C(\C)C(O)CCC(C)(O)CC(OC(=O)/C(C)=C/C)C12` (stereo not drawn), the growth inhibition was 2.35% in test [1]; -5.45% in test [2]; -3.1% in test [3]; 17.4% in test [4]; 3.7% in test [5]; -1.9% in test [6].
Consider `O=c1oc(-c2ccccc2)nc2c1sc1nc(-c3ccccc3)oc(=O)c12`, for which the growth inhibition was 47.9% in test [1]; 30.7% in test [2]; 43.3% in test [3]; 79.8% (active) in test [4]; 24.6% in test [5]; 49.4% in test [6].
As to `Cc1noc(NC(=O)Nc2ccccc2F)c1C#N`, the growth inhibition in test [1] was -24.3%; in test [2] it was -10.4%; in test [3] it was -33.1%; in test [4], 26.9%; in test [5], -15.9%; in test [6], -2.25%.
Regarding `CC1=NN(C(=O)CC(=O)Nc2ccc(C)cc2)C(=O)C1N=Nc1ccc(S(=O)(=O)c2ccc(N=NC3C(=O)N(C(=O)CC(=O)Nc4ccc(C)cc4)N=C3C)cc2)cc1` (stereo not drawn), the growth inhibition was 49.8% in test [1]; 36% in test [2]; 36.8% in test [3]; 21.2% in test [4]; -1.2% in test [5]; 39.6% in test [6].
Take `COC(=O)C(CCSC)NC(=O)C1CSC(C)(C)N1C=O` (stereo not drawn): the growth inhibition in test [1] was 0.65%; in test [2], 0.2%; in test [3], 39.2%; in test [4], -1.85%; in test [5] it was 44.5%; in test [6] it was -1.85%.
Consider `CCN(CC)CCCC(C)Nc1ncnc2ccccc12` (stereo not drawn), for which the growth inhibition is 2.2% in test [1]; 8.95% in test [2]; 23.1% in test [3]; 15.6% in test [4]; -7.3% in test [5]; -2.25% in test [6].
Consider `CNc1nc(=O)[nH]c(C)c1[N+](=O)[O-]`, for which the growth inhibition is 19.9% in test [1]; 4.45% in test [2]; -6.9% in test [3]; -60.8% in test [4]; -4% in test [5]; 12.6% in test [6].
With `CCOC(OCC)N1C(=O)C2(C(OCC)OCC)CC3C(OC(=O)N3N)c3cccc1c32` (stereo not drawn), the growth inhibition in test [1] is -16.4%; in test [2], 4.15%; in test [3], -7.45%; in test [4], -8.95%; in test [5], -4.75%; in test [6], -4.4%.
For `C=C(Br)CN(C#N)CC(=C)Br`, the growth inhibition in test [1] is -24.4%; in test [2] it was -18.1%; in test [3] it was 13.8%; in test [4] it was -4.25%; in test [5] it was -10.5%; in test [6], -56.9%.
With `COC1OCC(N=[N+]=[N-])C(OS(C)(=O)=O)C1OS(C)(=O)=O` (stereo not drawn), the growth inhibition is -1.65% in test [1]; -4.3% in test [2]; 6.85% in test [3]; -6.75% in test [4]; -16.4% in test [5]; -34.5% in test [6].
`COc1ccc(C(=O)N2N=C(C)C(C)(C)C2(C)O)cc1` (stereo not drawn): the growth inhibition is -7.05% in test [1]; -23.1% in test [2]; -23.6% in test [3]; 2.5% in test [4]; -29.8% in test [5]; -1.95% in test [6].
As to `ClCCCCCNC1CCCCC1`, the growth inhibition in test [1] is -1.2%; in test [2] it was -45.6%; in test [3] it was -4.3%; in test [4], -15.7%; in test [5] it was -17.2%; in test [6] it was -14.2%.
Consider `Cc1nc2c(cc1C(=O)NN)c(=O)n(C)c(=O)n2C`, for which the growth inhibition in test [1] is 8.8%; in test [2], -1.9%; in test [3] it was -8.5%; in test [4], -5.85%; in test [5] it was -8.05%; in test [6] it was 31.6%.
For `CN(C)N=Nc1ccc(/C=C/C(=O)O)cc1`, the growth inhibition in test [1] is 15.2%; in test [2], 4.8%; in test [3], 11.4%; in test [4], 1.65%; in test [5], 8.55%; in test [6], -4.95%.
In the case of `CC1(C)OC(CI)C(COS(C)(=O)=O)O1` (stereo not drawn), the growth inhibition in test [1] is 3.7%; in test [2], 3.2%; in test [3], 3.7%; in test [4], -25.2%; in test [5], -11.3%; in test [6], -2.25%.
On to `Cc1nn(C(=O)Cc2ccccc2)c2c1C(c1ccc(Cl)cc1)SC(N)=N2` (stereo not drawn), for which the growth inhibition is -30.1% in test [1]; -31.5% in test [2]; -29.1% in test [3]; 6.45% in test [4]; -23.6% in test [5]; -25.1% in test [6].
Turning to `c1ccc(N2CN(c3ccccc3)C2)cc1`, the growth inhibition in test [1] was -19.4%; in test [2] it was -8.25%; in test [3], 4%; in test [4] it was -11.6%; in test [5], 5.6%; in test [6] it was 15.8%.
In the case of `Cc1cccc(C(=N)c2ccccc2Cc2cccc3ccccc23)c1C`, the growth inhibition in test [1] is 51%; in test [2], 6.5%; in test [3], 66%; in test [4], 17.6%; in test [5], 68.5%; in test [6], 37.8%.
As for `Cc1onc(-c2ccccc2)c1C(C)(O)c1ccccc1` (stereo not drawn), the growth inhibition in test [1] was 12.8%; in test [2] it was 11.2%; in test [3], 16.6%; in test [4], -17.9%; in test [5], 18.2%; in test [6], 5.7%.
As to `Cc1[nH]c2c(ccc3c2ccc2c(=O)c(C)c(C)[nH]c23)c(=O)c1C`, the growth inhibition in test [1] was -2.05%; in test [2] it was -7.45%; in test [3], -4.35%; in test [4], -29%; in test [5], -0.3%; in test [6], 2.3%.
On to `CCN(CCO)C(=O)Nc1ccc(Cl)cc1`, for which the growth inhibition is -6.1% in test [1]; -31.6% in test [2]; 11.1% in test [3]; 8.6% in test [4]; 0.55% in test [5]; -7.65% in test [6].
On to `COc1cccc(C(c2ccccc2)C(CC(=O)O)CC(=O)O)c1` (stereo not drawn), for which the growth inhibition in test [1] is 8.8%; in test [2], 8.6%; in test [3], -12.8%; in test [4], 4%; in test [5], -2.1%; in test [6] it was -16.5%.
In the case of `CC(C)=C1C2CCC1C(CO)C2CO` (stereo not drawn), the growth inhibition in test [1] was 4.95%; in test [2] it was -8.45%; in test [3], -13.5%; in test [4], -102%; in test [5], -2.4%; in test [6] it was -15.7%.
As to `CC(NCCN1CCOCC1)c1ccc2ccccc2c1` (stereo not drawn), the growth inhibition in test [1] is 40.7%; in test [2] it was 15.4%; in test [3] it was 41.5%; in test [4] it was 23.9%; in test [5] it was 32.8%; in test [6] it was 42.6%.
As to `COc1ccc(/C=N/NC(=O)c2ccccc2)c(OC)c1`, the growth inhibition is 17.1% in test [1]; 0% in test [2]; 6.65% in test [3]; 17.7% in test [4]; 28.2% in test [5]; 9.3% in test [6].
With `COc1ccc(CCNCC(O)CSc2ccc(Cl)cc2)cc1OC` (stereo not drawn), the growth inhibition is 74.8% (active) in test [1]; 20.4% in test [2]; 73% (active) in test [3]; 27.9% in test [4]; 22% in test [5]; 30.6% in test [6].
Turning to `NC(N)=N/N=C(/CC1OC(=O)c2ccccc21)c1ccc2ccccc2c1` (stereo not drawn), the growth inhibition in test [1] is -3.2%; in test [2], -12.4%; in test [3] it was -2.65%; in test [4], 6.5%; in test [5], -16.1%; in test [6], -11.9%.
